Assay outcomes: PubChem, National Center for Advancing Translational Sciences (NCATS)
Shown are actives, neighbours in structure and some others; about 19% of the full set was active somewhere.
DT40 TDP1 no CPT: qHTS for Inhibitors of human tyrosyl-DNA phosphodiesterase 1 (TDP1): qHTS in cells in absence of CPT. AID 686978, 2013. DT40 Tdp1-/- hTDP1 cells, no CPT, ATP luminescence, 48 h. Potency, µM (top dose mostly 46.2 µM), hits mostly inhibitors. 420,000 tested, 15% active; note: nearly all actives have a fitted effect of over 55% in size
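Cells were dispensed at 400 per well, compounds added by pin tool, plates incubated ≥48 hr at 37 °C, then CellTiter-Glo added for 30 min at room temperature before luminescence reading. Line: DT40 Tdp1-/- complemented with hTDP1; camptothecin omitted.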
TDP1 cell CPT: growth inhibition of DT40 Tdp1-/-;hTDP1 cells with camptothecin (screen for TDP1 inhibitors); chicken DT40 Tdp1-/-;hTDP1 cells + 20 nM CPT, ATP luminescence, 48 h; Potency, µM (doses to about 46.2 µM), hits mostly inhibitors; 420,000 tested, 12% active; note: nearly all actives have a fitted effect of over 55% in size
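Cell growth measured by CellTiter-Glo luminescence after a minimum 48 h, 37 C compound exposure with 20 nM CPT in Tdp1-knockout DT40 cells stably expressing hTDP1, seeded 400/well; qHTS titration format.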
IL1B secr inh: inflammasome signaling inhibition, IL-1 beta readout; THP-1 LPS/ATP IL-1B secretion, AlphaLISA, 16 h; active compounds read low; activity change, % at 57.5 µM; 360,000 tested, 4.7% active; in the data active = activity change below about -50%; inconclusive = mostly about -30% to -49%
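THP-1 cells pretreated 1 hr with compounds (up to 57.5 uM final), then stimulated with LPS (250 ng/mL final) plus ATP (1.25 mM final); secreted IL-1B measured by AlphaLISA after 16 hr, decreased signal indicating inhibition.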
HT1080NT lethal: kills 2HG-producing HT-1080-NT fibrosarcoma cells; HT-1080-NT fibrosarcoma viability, CellTiter-Glo ATP luminescence, 48 h; Potency, µM (doses to about 46.1 µM), most hits filed as cytotoxic; 360,000 tested, 1.6% active;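 note: NT is the 2HG producing partner of a matched IDH1 knockdown line; nearly all actives have a fitted effect of over 55% in size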
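Viability by CellTiter-Glo luminescence after 48 h compound exposure at 37C of HT-1080-NT cells (750/well, RPMI, 5% FBS). % activity scaled between DMSO wells and medium-only wells, then curve-fitted and categorized by curve class.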
HT1080 IDH1KD tx: kills HT-1080 cells with IDH1 knockdown. HT-1080 IDH1 knockdown viability, ATP luminescence, 48 h. Potency, µM (highest dose often 46.1 µM), most hits filed as cytotoxic. 360,000 tested, 2% active. AID 686971
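Luminescent ATP read-out (CellTiter-Glo, 10 min at room temperature) after 48 h compound exposure at 37 °C gave viability of IDH1-knockdown HT-1080 cells. Activity was normalised to DMSO and cell-free wells, then fitted as concentration-response curves.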
ELG1 DNA repair: inhibitors of ELG1-dependent DNA repair in HEK293T cells; HEK293T ELG1-luciferase reporter, luminescence, 16 h; DNA damage induced by 5-fluorouridine; 330,000 tested, 2.3% active; AID 504467; Potency, µM (doses to about 46.1 µM), actives largely listed as inhibitors; note: nearly all actives have a fitted effect of over 55% in size
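Luminescence from the luciferase reporter, measured 30 min after ONE-Glo reagent at room temperature, was the read-out. Beforehand, 2,000 cells per well were exposed for 16 hr at 37 °C to 5-fluorouridine together with compound or vehicle.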
Hits are given with their value; 0 = inactive; ? = inconclusive; - = not tested or not shown. Unless noted, calls come from the whole dose curve; as a rule, active = well fitted curve in the direction sought with a large enough effect; inconclusive = small, poorly fitted or top-dose-only effect, or another doubt; inactive = no such curve, though single readings can be large; an effect the other way counts as inactive or inconclusive.

SMILES	DT40 TDP1 no CPT	TDP1 cell CPT	IL1B secr inh	HT1080NT lethal	HT1080 IDH1KD tx	ELG1 DNA repair
CC(C)N1CCCC(C)(C(=O)Nc2nccc3ccccc23)C1 (centres undefined)	0	0	0	0	0	-
CCN(CC)C(=O)c1cccc(NC(=O)c2cc(-c3ccccn3)nc3ccccc23)c1	16µM	?	0	0	0	?
Cc1ccsc1/C=C/c1ccc2ccccc2n1	?	?	0	0	0	?
COc1ccccc1CN1CCC(n2nccc2NC(=O)CCc2ccccc2)CC1	0	0	0	0	0	0
Cc1ccc(S(=O)(=O)c2cn(Cc3ccccc3F)c3cc4c(cc3c2=O)OCO4)cc1	?	5.8µM	-	-	-	-
CCn1c(=O)c2cc(C(=O)NCCCOC)sc2c2ccccc21	10µM	18µM	-50	?	?	?
COc1cc(/C=N/NC(=Nc2ccc(C)cc2)c2nc3ccccc3s2)ccc1O	15.8µM	14.1µM	0	?	?	?
CCOc1ccc(CNC(=O)c2ccc3nc(Cc4ccc(OC)cc4)oc3c2)cc1OC	13µM	18.4µM	-	-	-	-
Cc1ccc(NC(=O)Cc2nc(COC(=O)Cc3cccc(C(F)(F)F)c3)cs2)cc1	0	0	0	0	0	0
O=C(COC(=O)CNC(=O)c1cccc([N+](=O)[O-])c1)NCc1ccco1	0	0	0	0	0	0
Cn1c(SCC(=O)c2ccc(-c3ccccc3)cc2)nnc1-c1ccco1	26µM	0	0	0	0	0
CN(C)c1ncc2nc(-c3ccccc3)c(=O)n(-c3ccccc3)c2n1	0	0	-	-	-	-
COc1ccc(CNC(=O)[C@@H](NC(=O)C2CCN(S(=O)(=O)c3ccc(C)cc3)CC2)C(C)C)cc1OC	0	?	0	0	0	0
O=C(Nc1cccc(Cl)c1Cl)c1cc2nc(-c3ccc4c(c3)OCO4)cc(C(F)(F)F)n2n1	0	0	-	-	-	-
COC(C(=O)N/N=C(\C)c1ccc(O)cc1)c1ccccc1 (centres undefined)	0	0	0	0	0	0
COc1ccccc1-c1noc2ncnc(Nc3ccccc3C)c12	15µM	23µM	0	0	0	0
O=S(=O)(Nc1ncccn1)c1ccccc1	16.4µM	?	0	0	0	0
Cc1cccc(NC(=S)N=Nc2c(O)[nH]c3ccccc23)c1	4.6µM	3.3µM	0	?	?	0
O=C(Cc1ccccc1)N1CCN=C1SCc1ccc([N+](=O)[O-])cc1	?	?	-54.6	0	0	?
CCOc1ccccc1NC(=O)CSC1=Nc2ccccc2C2=NC(CC(=O)NC3CCCCC3)C(=O)N12 (centres undefined)	21µM	21µM	-	-	-	-
O=C(NNC(=O)c1ccc(SCC2CCCO2)c([N+](=O)[O-])c1)c1ccc(F)cc1 (centres undefined)	20µM	?	0	0	0	0
COc1ccc(-c2ccc3[nH]c4c(c3c2)CCN2C(=O)[C@@H]([C@H](C)O)[C@@H](N(C)C(=O)Nc3ccccc3)C[C@@H]42)cc1	6.5µM	13µM	0	23µM	16µM	-
CC(=O)N1CCN(c2c(F)c(F)c(C(F)(F)F)c(F)c2F)CC1	14.6µM	?	0	0	0	0
CC(C)NC(=O)C(=O)NCCCN1CCOCC1	0	0	0	0	0	0
Cc1ccc(S(=O)(=O)N[C@H](C(=O)N2CCC(C(=O)N[C@@H](CCC(N)=O)C(=O)O)CC2)C(C)C)cc1	0	0	0	0	0	0
Cc1ccc2nc(-c3ccc(NC(=O)C4CCCO4)cc3)[nH]c2c1 (centres undefined)	?	?	0	0	0	?
O=C(CCC(=O)NNC(=O)c1ccc(Cl)cc1Cl)NCc1ccccc1	0	0	0	0	0	0
